# High-throughput results: PubChem BioAssay, Sanford-Burnham Center for Chemical Genomics
# TROY signal inh: blocks TROY-dependent signaling in reporter cells | actives 0.98% (n = 360,000) | inhibition, % at 10 µM | AID 1347056 | Q293 LMP1-TROYcd NF-kB luciferase reporter, 4 h;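 active means compounds whose plate-normalised and pattern-corrected inhibition of the luciferase reporter signal at the single screening dose is 50% or more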
# KKLEB cytotox: reduces viability of KKLEB cystic fibrosis airway cells; actives 0.36% (n = 360,000); activity change (cytotoxicity), % at 5 µM; KKLEB CF airway cells viability, ATPlite luminescence, overnight; active compounds read low; cells stimulated with P. aeruginosa culture filtrate;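 active means corrected activity change at or below -50% at 5 µM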
# CF NFkB inh: blocks PAF-induced NF-kB reporter in cystic fibrosis cells; AID 588850; KKLEB NF-kB-GFP reporter, GFP fluorescence overnight; actives 0.86% (n = 360,000); inhibition, % at 5 µM;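 active means at least 50% inhibition at 5 µM, scaled per plate between neutral and stimulator controls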;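 further: PAF is a Pseudomonas aeruginosa culture filtrate used as stimulus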
# TWEAK Fn14 block: inhibitors of TWEAK-Fn14 interaction signaling | TWEAK-stimulated Fn14 reporter cells, luciferase luminescence, 8 h | inhibition, % at 10 µM | actives 2% (n = 360,000) | AID 1159606; in the data active means inhibition above about 50%
# Peg3 promoter: reduces Peg3 promoter-driven luciferase expression in HeLa. HeLa PEG-Prom luciferase reporter, luminescence, overnight. inhibition, % at 20 µM. actives 1.7% (n = 360,000);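 active means inhibition of at least 50% at 20 µM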
# HIF-2a block: blocks HIF-2a reporter activity; 786-0 RCC cells HIF-2a reporter, luciferase luminescence, overnight; inhibition, % at 18.8 µM; actives 0.72% (n = 360,000); AID 624352;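 active means inhibition of the luminescence signal of 40% or more relative to plate controls, in a single-dose primary screen at 18.75 µM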
# Hits are given with their value; . = inactive; / = not tested or not shown; ! = not confirmed by another sample. Hits are enriched below; roughly 4% of the tested compounds scored in any of these assays.
SMILES,TROY signal inh,KKLEB cytotox,CF NFkB inh,TWEAK Fn14 block,Peg3 promoter,HIF-2a block
Cc1nnc(NC(=O)CSc2nnc(CNC(=O)c3ccccc3)o2)s1,.,.,.,.,.,.
CNc1cncc(-c2ccc(F)c(F)c2)n1,.,.,.,.,.,.
CO[C@H]1C=CO[C@@]2(C)Oc3c(C)c(O)c4c(O)c(c(C=NN5CCN(C)CC5)c(O)c4c3C2=O)NC(=O)C(C)=CC=C[C@H](C)[C@H](O)[C@@H](C)[C@@H](O)[C@@H](C)[C@H](OC(C)=O)[C@@H]1C,.,.,.,.,.,.
COc1ccc(OCC(O)CNCCOc2ccccc2OC)c(C(C)(C)C)c1 (configuration not stated),.,.,.,.,63,.
Cc1ccc(OCCCCCCN2CCNCC2)c(Br)c1,.,.,.,58,.,.
O=C1c2cccnc2-c2ncccc21,.,.,.,.,.,.
COc1ccc(-c2ccc(NC(=O)c3ccco3)cc2)nn1,.,.,.,77,.,.
CCn1c2ccc(F)cc2c2nc3ccccc3nc21,.,.,.,.,.,.
CC(=O)C12OC(C)(C)OC1CC1C3CCC4=CC(=O)C=CC4(C)C3(F)C(O)CC12C (configuration not stated),.,.,79,.,.,.
N=c1c2c(ncn1Cc1ccco1)Oc1ccc3ccccc3c1C2c1ccccc1 (configuration not stated),.,.,.,.,57,.
COc1ccc(CCNC(=O)c2ccc(CSc3ccc(Cl)cc3)o2)cc1OC,.,/,/,68,/,.
COC(=O)C1=C(C)N(Cc2ccccc2)C(=NCc2ccc(OC)cc2)N[C@H]1c1ccccc1,.,.,.,.,69,.
C#CCn1c(=NC(=O)c2cc(Cl)sc2Cl)sc2cc(S(N)(=O)=O)ccc21,.,.,.,.,.,.
CCCCN(CCCC)S(=O)(=O)c1ccc(NC(=O)Cc2cccs2)cc1,51,.,.,.,.,.
Cc1ccc(C)c(OCc2nnc(SCC(=O)NCc3ccc4c(c3)OCO4)o2)c1,.,.,.,.,.,.
CN(C)CCC(=O)C(Cc1ccccc1)c1ccccc1 (configuration not stated),.,.,.,.,88.6,.
COc1ccc(-c2cc(C(=O)N(C)CC(=O)Nc3ccccc3C(F)(F)F)c3ccccc3n2)cc1OC,.,.,.,.,.,.
CC(C)=CC(=O)Nc1ccc2c(c1)OCO2,.,.,.,.,.,.
COc1ccc(C)cc1S(=O)(=O)N(C)CC(=O)N1CCCCCC1,.,.,.,.,75,.
Cc1ncc(CO)c2c1Oc1nc(-c3ccccc3)nc(SCC(=O)Nc3cccc(O)c3)c1C2,.,.,.,.,64,.
CC(Sc1nnc(CN2CCCC2)n1Cc1ccccc1)C(=O)Nc1ccccc1 (configuration not stated),66,.,.,.,.,.
O=C(O)C1=C[C@@H](c2ccc3c(c2)OCO3)C[C@@H](OCCCCO)O1,.,.,.,.,.,.
C/C(=C(/NC(=O)c1ccccc1)C(=O)O)c1ccco1,.,.,.,87,.,.
O=C1N(c2ccccc2C(F)(F)F)O[C@]1(c1ccccc1)C1CCCC1,.,.,.,.,77.5,.
COc1cccc(NC(=O)N2CCN(c3nc(-c4cccc(OC)c4)cs3)CC2)c1,.,.,.,67,51,.
SMILES,TROY signal inh,KKLEB cytotox,CF NFkB inh,TWEAK Fn14 block,Peg3 promoter,HIF-2a block
Cc1ccc(-c2cc(=O)c3cc(C)ccc3[nH]2)cc1,.,.,.,66.6,.,.
COc1ccccc1NC(=O)/C(=N/OCc1ccc(F)cc1)C(C)=O,.,.,.,.,.,.
CN(C)CCNS(=O)(=O)c1ccc(N2CCN(c3ccc(F)cc3)CC2)c([N+](=O)[O-])c1,.,.,.,.,63,.
O=C(Nc1ccc(N2CCN(C(=O)c3ccc(Cl)cc3)CC2)cc1)c1ccc2c(c1)OCCO2,70,.,.,92,.,.
COc1ccccc1C(=O)NC(=S)Nc1ccc(N2CCOCC2)c(Cl)c1,52.0,.,.,.,.,.
CCN(CC)C(=O)c1cccc(-c2csc(C(C)(O)c3cccc(OC)c3)n2)c1 (configuration not stated),.,.,.,65.1,.,.
Cc1ccc(CNC(=O)C2CCCN(S(=O)(=O)c3ccc(-n4cnnn4)cc3)C2)cc1 (configuration not stated),.,.,.,.,.,.
COc1ccc(C(=S)N2CCOCC2)cc1OC(=O)c1ccc([N+](=O)[O-])cc1[N+](=O)[O-],.,.,.,100,.,.
Cc1ccc(C(OCC(O)CNCc2ccc(F)cc2)c2ccccc2)cc1 (configuration not stated),.,.,.,.,100.0,.
CCOC(=O)c1c(Nc2ccc(Cl)cc2)sc(/C=C2\C=Nc3ccccc32)c1O,.,-51!,.,.,.,.
Cc1ccc(-c2ccc(S(=O)(=O)NCC3CCCO3)cc2)cc1 (configuration not stated),.,.,.,.,.,.
Cc1nnc(NC(=O)c2sc3nc(-c4cccs4)cc(C(F)(F)F)c3c2N)s1,60,.,.,74,.,.
CC(=O)Nc1cc(C(=O)OC(C(=O)c2ccccc2)c2ccccc2)ccc1C (configuration not stated),.,.,.,.,.,.
Cc1ccc2nc(-c3ccc(O)c(O)c3)cn2c1,.,.,.,68.5,.,.
COc1ccccc1NC(=O)Nc1nc(C(N)Cc2ccccc2)cs1 (configuration not stated),.,.,.,.,60.5,.
COc1ccc(-[n+]2c(C)cc(/C=C3\Sc4ccccc4N3C)cc2C)cc1,.,.,.,.,114.7,53.1
Cc1ccc(CNC(=O)c2ccc(N3CCC4(CC3)CC(c3cccc(Br)c3)=NO4)c(NC(=O)c3ccc(Cl)c([N+](=O)[O-])c3)c2)cc1,.,.,.,.,.,.
C/C(Cc1ccccc1)=N\NC(=O)CNC(=O)c1ccccc1F,.,.,.,.,.,.
Cc1cc(/C=C(\C#N)C(=O)Nc2ccccc2)c(C)n1-c1cccnc1,.,.,.,.,.,.
COc1cccc(-c2nn(-c3ccccc3)cc2C(=O)n2nnc3ccccc32)c1,.,.,.,.,50.3,.
Cc1cc(C(=O)NNC(=O)c2cccs2)nn1C(C)(C)C,.,.,.,.,.,.
COC(=O)c1ccc(CSc2nnc(NC(=O)C3CC(=O)N(c4ccc5c(c4)OCCO5)C3)s2)cc1 (configuration not stated),.,.,.,54,.,.
O=C(O)CC1NC(=S)N(Cc2ccccc2)C1=O (configuration not stated),.,.,.,.,52,.
CCOc1ccc(Nc2cc(C)c3ccccc3n2)cc1,.,.,.,.,.,.
Cc1ccccc1CN1[C@@H](Cc2ccccc2)COCCS1(=O)=O,.,.,.,.,.,.
Cc1ccccc1N(CC(=O)N1CCCC1)S(=O)(=O)c1ccc(Cl)cc1,.,.,.,.,.,.
Cc1cc(C)c2c(=O)n3c(nc2c1)C(Cc1ccc(O)cc1)NC(=O)c1cc2ccccc2cc1-3 (configuration not stated),.,.,.,.,67,.
CCCCn1c(NC(=O)c2ccccc2Cl)c(C#N)c2nc3ccccc3nc21,76,.,.,.,53,.
